What all share (assay): NCI-60 one-dose screen, 48 h (100 = growth as untreated, 0 = no growth, -100 = all killed)
One test has as its system SK-MEL-2 melanoma. The following applies: 10 µM.
A further test has as its system EKVX NSCLC. The following applies: 10 µM unless noted.
In a further test the test system is SN12C renal. The following applies: 10 µM unless noted.
Another test has as its system UO-31 renal. Particulars: 10 µM unless noted.
In the next test the test system is ACHN renal. The following applies: 10 µM unless noted.
The test system of the next test is CAKI-1 renal. The following applies: 10 µM unless noted.
A further test concerns MOLT-4 leukemia. Particulars: 10 µM unless noted.
The test system of a further test is SR leukemia. Particulars: 10 µM unless noted.
The test system of the next test is RPMI-8226 leukemia. Particulars: 10 µM unless noted.
The test system of a further test is OVCAR-8 ovarian. The following applies: 10 µM unless noted.
The subject of a further test is OVCAR-5 ovarian. The following applies: 10 µM unless noted.
A further test relates to OVCAR-4 ovarian. Particulars: 10 µM unless noted.
The next test deals with SK-OV-3 ovarian. Particulars: 10 µM unless noted.
Another test deals with IGROV1 ovarian. The following applies: 10 µM unless noted.
The test system of another test is OVCAR-3 ovarian. Particulars: 10 µM unless noted.
A further test has as its system HS 578T breast. The following applies: 10 µM.
A further test deals with NCI/ADR-RES ovarian. The following applies: 10 µM unless noted.
In the next test the test system is TK-10 renal. The following applies: 10 µM unless noted.
Another test deals with CCRF-CEM leukemia. Particulars: 10 µM unless noted.
A further test has as its system A498 renal. The following applies: 10 µM unless noted.

Structures are written as SMILES. Compounds without any hit were thinned out: in the full panel of roughly 83,000, 20% have a hit.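 Negative percent growth values reflect cell death: -40 means 40% of the cells present at the start died, and -100 means all died.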 Unmarked numbers belong to inactive results. Calls of active or inactive are those of the source. How the source made its calls: active means growth percent below 10; inactive means the rest.

Regarding `Cc1nn(-c2nc3ccccc3[nH]2)c2c1C(c1ccc(O)cc1)CC(=O)N2` (stereo unspecified), the growth is 51% in the test with SK-MEL-2 melanoma; 109% in the test on EKVX NSCLC; 101% in the test with SN12C renal; 69.3% in the test on UO-31 renal; 97% with ACHN renal; 89.9% with CAKI-1 renal. For the same molecule, the growth in the test with MOLT-4 leukemia was -14.4% (active); in the test on SR leukemia, 53.7%; in the test on RPMI-8226 leukemia, 101%; in the test on OVCAR-8 ovarian, 55.3%; in the test with OVCAR-5 ovarian it was 109%; in the test with OVCAR-4 ovarian, 112%. Besides, the growth was 84.3% with SK-OV-3 ovarian; 75.9% in the test on IGROV1 ovarian; 93.2% with OVCAR-3 ovarian; 28.1% in the test with HS 578T breast; 88.5% in the test on NCI/ADR-RES ovarian.
As for `COc1cc2c(cc1OCCCCCN1CCN(c3ncnc4ccccc34)CC1)N=CC1CCCN1C2=O` (stereo unspecified), the growth was 1.29% (active) in the test with SK-MEL-2 melanoma; -41.5% (active) in the test on EKVX NSCLC; 1.92% (active) in the test with SN12C renal; -21.4% (active) with TK-10 renal; 1.61% (active) with ACHN renal; -18.1% (active) in the test on CAKI-1 renal. The growth is -37.2% (active) in the test with CCRF-CEM leukemia; 0.399% (active) with MOLT-4 leukemia; 0.841% (active) in the test on SR leukemia; -35.6% (active) in the test on RPMI-8226 leukemia; 1.28% (active) in the test with OVCAR-8 ovarian; 23.8% in the test on OVCAR-5 ovarian. In addition, the growth in the test with OVCAR-4 ovarian is -3.06% (active); with SK-OV-3 ovarian, 19.5%; in the test on IGROV1 ovarian, -38.4% (active); with OVCAR-3 ovarian, 1.46% (active); with NCI/ADR-RES ovarian, 12.8%.
As for `N#Cc1c(-c2ccc(C(F)(F)F)cc2)cc(NCC2CCS(=O)(=O)CC2)n2c1nc1ccccc12`, the growth in the test with SK-MEL-2 melanoma was 89.7%; in the test with EKVX NSCLC it was 77.5%; in the test on UO-31 renal it was 56.2%; in the test on TK-10 renal, 93.1%; in the test with ACHN renal, 86.8%; in the test on CAKI-1 renal, 80.9%. Further, the growth is 55.3% in the test on A498 renal; 74.3% in the test with MOLT-4 leukemia; 79.9% with SR leukemia; 80.9% in the test with RPMI-8226 leukemia; 93.3% in the test with OVCAR-8 ovarian; 103% with OVCAR-5 ovarian. Also, the growth in the test on OVCAR-4 ovarian was 85.4%; in the test on SK-OV-3 ovarian, 83.3%; in the test with IGROV1 ovarian, 85.6%; in the test with OVCAR-3 ovarian it was 97.9%; with HS 578T breast it was 81.3%; in the test on NCI/ADR-RES ovarian it was 103%.
In the case of `COc1ccc2nc3cc(Cl)ccc3c(Nc3ccc(N(C)C)cc3)c2c1`, the growth was 96.8% with SK-MEL-2 melanoma; 92.9% with EKVX NSCLC; 84% with UO-31 renal; 128% in the test with TK-10 renal; 100% in the test on ACHN renal; 94.6% in the test with A498 renal. Moreover, the growth is 57.5% in the test on CCRF-CEM leukemia; 0.475% (active) in the test with MOLT-4 leukemia; 1.55% (active) in the test with SR leukemia; 27.2% in the test on RPMI-8226 leukemia; 90.5% in the test with OVCAR-8 ovarian; 110% in the test on OVCAR-5 ovarian. Besides, the growth with OVCAR-4 ovarian is 88.7%; in the test on SK-OV-3 ovarian, 85.7%; in the test on IGROV1 ovarian, 97%; with OVCAR-3 ovarian it was 95.9%; in the test with HS 578T breast, 109%; in the test with NCI/ADR-RES ovarian it was 87.1%.
As to `CCNCCNc1cc(-c2ccc(Cl)c(Cl)c2)c(C#N)c2nc3ccccc3n12`, the growth was -83.1% (active) in the test on SK-MEL-2 melanoma; -80% (active) in the test on EKVX NSCLC; -84% (active) with UO-31 renal; -84.3% (active) in the test with TK-10 renal; -90.5% (active) with ACHN renal; -95.4% (active) with CAKI-1 renal. Also, the growth in the test on A498 renal is -76.6% (active); in the test with CCRF-CEM leukemia it was -30.3% (active); in the test with MOLT-4 leukemia, -43.4% (active); with SR leukemia it was -30.9% (active); in the test with RPMI-8226 leukemia, -39.2% (active); with OVCAR-8 ovarian, -66% (active). The growth with OVCAR-5 ovarian is -76% (active); with OVCAR-4 ovarian it was -78.4% (active); with SK-OV-3 ovarian it was -94.1% (active); in the test on IGROV1 ovarian, -70.7% (active); in the test with OVCAR-3 ovarian, -94% (active); with HS 578T breast, -45.7% (active). Moreover, the growth in the test on NCI/ADR-RES ovarian is -73.4% (active).
In the case of `CC1(O)CCC2CC3OC3(C)CCC3OC3(C)C(O)CC1C2(C)C` (stereo unspecified), the growth with SK-MEL-2 melanoma is 103%; with EKVX NSCLC, 87.8%; with SN12C renal it was 103%; with TK-10 renal, 107%; with ACHN renal it was 101%; in the test on CAKI-1 renal it was 99.2%. Besides, the growth in the test on CCRF-CEM leukemia was 91.5%; with MOLT-4 leukemia, 106%; with SR leukemia it was 104%; with RPMI-8226 leukemia, 84.4%; in the test on OVCAR-8 ovarian, 87.3%; in the test with OVCAR-5 ovarian, 120%. The growth in the test on OVCAR-4 ovarian is 91.1%; in the test on SK-OV-3 ovarian, 109%; with IGROV1 ovarian, 70%; in the test with OVCAR-3 ovarian, 118%; with NCI/ADR-RES ovarian, 112%.
For the molecule `COc1cc(-c2nc(C(=O)Nc3ccc(C)cc3)nn2-c2ccc(F)c(F)c2)cc(OC)c1OC`, the growth in the test on SK-MEL-2 melanoma was 89.5%; in the test with EKVX NSCLC, 99.9%; with UO-31 renal, 72.9%; in the test on TK-10 renal, 98.8%; in the test on ACHN renal, 105%; in the test on A498 renal it was 112%. Also, the growth in the test on CCRF-CEM leukemia is 102%; in the test with MOLT-4 leukemia, 94.9%; in the test with SR leukemia it was 91.8%; in the test with RPMI-8226 leukemia it was 103%; with OVCAR-8 ovarian, 103%; in the test with OVCAR-5 ovarian, 117%. Further, the growth was 103% with OVCAR-4 ovarian; 89.1% in the test with SK-OV-3 ovarian; 86.9% in the test on IGROV1 ovarian; 107% in the test on OVCAR-3 ovarian; 121% in the test with HS 578T breast.
Regarding `CC(C)OP(=O)(CCC(=O)c1c[nH]c2ccccc12)OC(C)C`, the growth in the test with SK-MEL-2 melanoma is 98.9%; in the test on EKVX NSCLC, 96.5%; in the test with SN12C renal, 103%; with UO-31 renal, 82.9%; in the test with ACHN renal, 101%; with A498 renal it was 104%. Moreover, the growth in the test on CCRF-CEM leukemia was 75.7%; in the test with MOLT-4 leukemia, 93.3%; in the test with SR leukemia, 100%; in the test with RPMI-8226 leukemia it was 73.5%; with OVCAR-8 ovarian, 91.8%; with OVCAR-5 ovarian, 107%. Further, the growth is 105% in the test on OVCAR-4 ovarian; 89% in the test on SK-OV-3 ovarian; 106% with IGROV1 ovarian; 106% in the test with OVCAR-3 ovarian; 86.6% with HS 578T breast; 103% with NCI/ADR-RES ovarian.
Take `Clc1nc(Cl)c2ncn(CC#CCn3cnc4c(Cl)nc(Cl)nc43)c2n1`: the growth in the test on SK-MEL-2 melanoma is 65.3%; with EKVX NSCLC, -39.3% (active); with SN12C renal it was 3.09% (active); in the test on ACHN renal, -53.3% (active); with CAKI-1 renal, -96.5% (active); in the test on CCRF-CEM leukemia, -62.2% (active). Moreover, the growth in the test on MOLT-4 leukemia was 1.03% (active); with SR leukemia, -52.6% (active); with RPMI-8226 leukemia it was -56.6% (active); with OVCAR-8 ovarian it was -34.8% (active); in the test on OVCAR-5 ovarian it was -2.99% (active); in the test on OVCAR-4 ovarian, -70.8% (active). Besides, the growth with SK-OV-3 ovarian was 87.5%; with IGROV1 ovarian it was -75.4% (active); with OVCAR-3 ovarian, -90.9% (active).
